What all share (test): log2 fold change, soluble protein after heating vs DMSO (PISA); higher = thermal stabilisation; K562 cells, 10 uM, 30 min; active = over 0.2 and 3.5 SD of the protein, either way, in both replicates (recomputed)
Compound in test [1]: COC1=CC=C(C=C1)CN2C=CC3=C2C=C(C=C3)C(=O)NO
Put shortly:
(§1)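 For each measurement, 10 μM compound was applied for 30 min to K562 cells at 2×10^6 cells/mL. Aliquots were heated for 3 min across 48°C-58°C, pooled, and extracted in PBS with 0.5% NP-40 at 4°C; the supernatant after 21,000xg for 90 min was soluble protein. This was quantified by TMTpro 16plex LC-MS/MS with channel sums equalised, and thermal stability was reported relative to control samples from duplicates, on a log2 fold-change scale.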

Compound in test [2]: CON(C)C(=O)N1N=C(c2cc(F)ccc2F)S[C@@]1(CCCN)c1ccccc1 [filanesib]
The gist of the method: as §1

Compound in test [3]: CO[C@H]1C[C@@H]2CC[C@@H](C)[C@@](O)(O2)C(=O)C(=O)N2CCCC[C@H]2C(=O)O[C@H]([C@H](C)C[C@@H]2CC[C@H](n3cnnn3)[C@H](OC)C2)CC(=O)[C@H](C)/C=C(\C)[C@@H](O)[C@@H](OC)C(=O)[C@H](C)C[C@H](C)/C=C/C=C/C=C/1C [zotarolimus]
The gist of the method:
as §1

Compound in test [4]: COc1cc(C(=O)O)ccc1NC(=O)[C@@H]1N[C@@H](CC(C)(C)C)[C@](C#N)(c2ccc(Cl)cc2F)[C@H]1c1cccc(Cl)c1F [idasanutlin]
The gist of the method:
as §1

Compound in test [5]: COc1cc(Nc2ncc3c(n2)-c2ccc(Cl)cc2C(c2c(F)cccc2OC)=NC3)ccc1C(=O)O [alisertib]
Put shortly: as §1

Compound in test [6]: COc1cc2nc(-c3cc(F)ccc3O)nc(N[C@@H]3CNC[C@H]3C(C)(C)O)c2cc1OC
Put shortly: as §1

Compound in test [7]: COc1cc2ncnc(Nc3ccc(F)c(Cl)c3)c2cc1OCCCN1CCOCC1 [gefitinib]
The gist of the method: as §1

Compound in test [8]: COc1cccc2cc(-c3nc([C@H]4CC[C@H](C(=O)O)CC4)n4ncnc(N)c34)[nH]c12
Put shortly:
as §1

Compound in test [9]: CS(=O)(=O)CCNCc1ccc(-c2ccc3ncnc(Nc4ccc(OCc5cccc(F)c5)c(Cl)c4)c3c2)o1 [lapatinib]
Put shortly:
as §1

Compound in test [10]: CS(=O)(=O)N1CCN(Cc2cc3nc(-c4cccc5[nH]ncc45)nc(N4CCOCC4)c3s2)CC1 [pictilisib]
Put shortly: as §1

The full data set covers some 7,900 targets. This sample favours those with a hit. About 0.6% of all pairs of compound and target were hits. A number with no mark means an inactive call.

Sequence of UniProt Q9H1B7 (Q9H1B7 whole entry, looked up): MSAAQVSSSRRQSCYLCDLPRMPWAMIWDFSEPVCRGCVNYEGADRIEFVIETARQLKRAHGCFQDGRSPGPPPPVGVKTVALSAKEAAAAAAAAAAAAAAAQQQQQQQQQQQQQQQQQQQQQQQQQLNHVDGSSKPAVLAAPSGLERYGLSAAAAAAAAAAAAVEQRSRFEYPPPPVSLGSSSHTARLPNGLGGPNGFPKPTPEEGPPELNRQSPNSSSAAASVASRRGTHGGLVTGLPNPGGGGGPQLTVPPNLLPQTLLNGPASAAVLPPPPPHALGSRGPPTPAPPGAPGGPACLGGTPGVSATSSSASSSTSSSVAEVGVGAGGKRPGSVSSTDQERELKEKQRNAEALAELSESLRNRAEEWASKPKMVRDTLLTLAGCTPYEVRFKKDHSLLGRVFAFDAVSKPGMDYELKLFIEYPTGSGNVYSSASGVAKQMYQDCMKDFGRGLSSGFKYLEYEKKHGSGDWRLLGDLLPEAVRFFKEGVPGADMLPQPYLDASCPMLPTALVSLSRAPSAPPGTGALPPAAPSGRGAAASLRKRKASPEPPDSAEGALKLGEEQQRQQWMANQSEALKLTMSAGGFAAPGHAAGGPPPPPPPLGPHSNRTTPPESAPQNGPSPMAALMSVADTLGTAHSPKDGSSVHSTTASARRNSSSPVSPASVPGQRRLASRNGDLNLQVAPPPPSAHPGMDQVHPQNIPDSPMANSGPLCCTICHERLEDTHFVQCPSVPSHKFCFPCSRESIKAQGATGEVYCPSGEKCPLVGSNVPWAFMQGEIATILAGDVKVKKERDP
Sequence of UniProt Q6P1A2 (Q6P1A2 whole entry, looked up): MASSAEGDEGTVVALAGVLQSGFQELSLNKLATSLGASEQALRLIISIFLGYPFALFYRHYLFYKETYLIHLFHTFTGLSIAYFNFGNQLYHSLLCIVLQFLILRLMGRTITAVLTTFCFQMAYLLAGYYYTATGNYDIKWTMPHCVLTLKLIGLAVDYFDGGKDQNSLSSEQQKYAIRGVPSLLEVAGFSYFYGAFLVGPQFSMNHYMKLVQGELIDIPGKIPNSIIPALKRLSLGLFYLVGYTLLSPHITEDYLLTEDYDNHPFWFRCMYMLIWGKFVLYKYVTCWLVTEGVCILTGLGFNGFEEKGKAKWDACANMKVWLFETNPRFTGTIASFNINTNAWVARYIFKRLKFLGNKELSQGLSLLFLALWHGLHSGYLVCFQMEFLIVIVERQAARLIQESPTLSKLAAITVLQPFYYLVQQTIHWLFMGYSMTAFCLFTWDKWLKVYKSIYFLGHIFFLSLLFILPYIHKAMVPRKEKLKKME
Sequence of UniProt Q16539 (Q16539 whole entry, looked up): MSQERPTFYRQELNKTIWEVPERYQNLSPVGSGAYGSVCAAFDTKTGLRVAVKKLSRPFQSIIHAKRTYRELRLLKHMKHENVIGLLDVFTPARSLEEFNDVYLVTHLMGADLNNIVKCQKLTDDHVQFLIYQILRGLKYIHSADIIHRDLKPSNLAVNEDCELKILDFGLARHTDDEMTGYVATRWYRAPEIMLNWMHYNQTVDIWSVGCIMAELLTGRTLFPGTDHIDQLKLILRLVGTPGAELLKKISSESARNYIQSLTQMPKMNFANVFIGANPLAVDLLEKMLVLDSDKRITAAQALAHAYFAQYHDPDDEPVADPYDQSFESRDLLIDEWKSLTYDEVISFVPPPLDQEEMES
Sequence of UniProt Q16891 (Q16891 whole entry, looked up): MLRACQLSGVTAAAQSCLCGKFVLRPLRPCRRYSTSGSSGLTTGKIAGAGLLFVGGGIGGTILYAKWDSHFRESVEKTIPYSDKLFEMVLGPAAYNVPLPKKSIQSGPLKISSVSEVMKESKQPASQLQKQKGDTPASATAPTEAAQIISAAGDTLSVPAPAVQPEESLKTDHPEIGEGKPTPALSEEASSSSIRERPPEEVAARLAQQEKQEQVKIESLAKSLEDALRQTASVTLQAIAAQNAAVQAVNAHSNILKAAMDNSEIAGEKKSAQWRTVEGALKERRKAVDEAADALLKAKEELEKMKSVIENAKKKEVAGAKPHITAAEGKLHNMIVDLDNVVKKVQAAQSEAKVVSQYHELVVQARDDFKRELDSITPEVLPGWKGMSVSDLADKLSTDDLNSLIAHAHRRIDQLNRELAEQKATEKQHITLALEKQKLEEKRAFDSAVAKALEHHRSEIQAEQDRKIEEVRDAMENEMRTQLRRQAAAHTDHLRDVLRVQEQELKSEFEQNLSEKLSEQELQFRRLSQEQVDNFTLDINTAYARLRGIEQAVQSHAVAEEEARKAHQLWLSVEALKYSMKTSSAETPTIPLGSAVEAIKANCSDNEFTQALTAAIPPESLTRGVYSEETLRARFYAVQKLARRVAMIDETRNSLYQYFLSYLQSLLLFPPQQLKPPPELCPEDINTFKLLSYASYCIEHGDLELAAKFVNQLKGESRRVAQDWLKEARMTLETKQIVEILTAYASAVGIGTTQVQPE
Sequence of UniProt P33947 (P33947 whole entry, looked up): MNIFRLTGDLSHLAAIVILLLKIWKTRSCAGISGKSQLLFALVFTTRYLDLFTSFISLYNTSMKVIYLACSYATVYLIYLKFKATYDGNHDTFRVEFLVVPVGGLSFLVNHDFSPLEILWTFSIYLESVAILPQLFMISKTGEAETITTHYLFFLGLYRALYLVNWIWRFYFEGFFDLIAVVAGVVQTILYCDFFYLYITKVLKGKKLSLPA
Sequence of UniProt Q99661 (Q99661 whole entry, looked up): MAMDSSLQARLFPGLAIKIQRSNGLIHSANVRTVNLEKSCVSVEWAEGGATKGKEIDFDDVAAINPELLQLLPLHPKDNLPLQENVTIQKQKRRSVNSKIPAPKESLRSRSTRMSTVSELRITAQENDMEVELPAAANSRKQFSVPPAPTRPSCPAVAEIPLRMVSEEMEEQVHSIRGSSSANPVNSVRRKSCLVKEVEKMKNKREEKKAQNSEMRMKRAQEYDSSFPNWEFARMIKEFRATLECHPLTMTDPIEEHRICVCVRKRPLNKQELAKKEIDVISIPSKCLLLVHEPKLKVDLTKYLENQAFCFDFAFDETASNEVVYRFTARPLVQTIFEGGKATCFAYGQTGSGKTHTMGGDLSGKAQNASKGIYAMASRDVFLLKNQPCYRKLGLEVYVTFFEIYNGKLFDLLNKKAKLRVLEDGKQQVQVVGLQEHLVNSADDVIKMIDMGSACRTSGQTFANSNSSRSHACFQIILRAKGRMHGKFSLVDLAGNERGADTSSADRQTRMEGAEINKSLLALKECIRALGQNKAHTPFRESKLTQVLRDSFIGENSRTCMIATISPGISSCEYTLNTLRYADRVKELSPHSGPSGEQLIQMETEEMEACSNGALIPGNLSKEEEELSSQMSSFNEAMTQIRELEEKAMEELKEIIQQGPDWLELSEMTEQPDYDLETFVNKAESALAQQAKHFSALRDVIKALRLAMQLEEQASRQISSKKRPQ
Sequence of UniProt A8MWY0 (A8MWY0 whole entry, looked up): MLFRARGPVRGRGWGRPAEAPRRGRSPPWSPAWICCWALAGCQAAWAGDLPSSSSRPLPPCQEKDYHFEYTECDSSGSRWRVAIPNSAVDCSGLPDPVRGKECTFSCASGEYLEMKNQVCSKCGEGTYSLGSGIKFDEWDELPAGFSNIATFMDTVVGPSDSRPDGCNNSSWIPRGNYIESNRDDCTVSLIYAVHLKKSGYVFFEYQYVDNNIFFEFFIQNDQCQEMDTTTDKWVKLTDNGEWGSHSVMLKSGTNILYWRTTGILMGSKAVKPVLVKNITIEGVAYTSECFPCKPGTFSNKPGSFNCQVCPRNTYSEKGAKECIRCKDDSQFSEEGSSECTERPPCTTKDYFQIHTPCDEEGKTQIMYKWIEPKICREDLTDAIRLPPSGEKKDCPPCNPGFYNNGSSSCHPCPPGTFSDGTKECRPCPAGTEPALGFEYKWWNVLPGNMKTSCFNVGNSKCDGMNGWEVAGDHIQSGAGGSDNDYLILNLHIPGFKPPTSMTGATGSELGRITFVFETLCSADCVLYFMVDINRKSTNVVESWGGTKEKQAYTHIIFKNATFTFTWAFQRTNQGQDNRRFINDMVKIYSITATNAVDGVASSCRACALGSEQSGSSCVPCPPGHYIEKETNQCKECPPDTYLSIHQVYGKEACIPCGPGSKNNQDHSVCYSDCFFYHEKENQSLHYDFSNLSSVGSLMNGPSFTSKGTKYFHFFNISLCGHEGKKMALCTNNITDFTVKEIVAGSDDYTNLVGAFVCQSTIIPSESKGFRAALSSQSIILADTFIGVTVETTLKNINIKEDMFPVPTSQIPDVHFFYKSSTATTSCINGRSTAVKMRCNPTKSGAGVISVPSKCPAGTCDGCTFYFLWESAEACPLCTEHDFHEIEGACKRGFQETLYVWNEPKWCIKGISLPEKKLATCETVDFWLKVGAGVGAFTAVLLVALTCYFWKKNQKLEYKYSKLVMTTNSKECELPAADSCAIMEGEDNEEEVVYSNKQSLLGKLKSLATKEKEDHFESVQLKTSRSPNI
Sequence of UniProt Q14145 (Q14145 whole entry, looked up): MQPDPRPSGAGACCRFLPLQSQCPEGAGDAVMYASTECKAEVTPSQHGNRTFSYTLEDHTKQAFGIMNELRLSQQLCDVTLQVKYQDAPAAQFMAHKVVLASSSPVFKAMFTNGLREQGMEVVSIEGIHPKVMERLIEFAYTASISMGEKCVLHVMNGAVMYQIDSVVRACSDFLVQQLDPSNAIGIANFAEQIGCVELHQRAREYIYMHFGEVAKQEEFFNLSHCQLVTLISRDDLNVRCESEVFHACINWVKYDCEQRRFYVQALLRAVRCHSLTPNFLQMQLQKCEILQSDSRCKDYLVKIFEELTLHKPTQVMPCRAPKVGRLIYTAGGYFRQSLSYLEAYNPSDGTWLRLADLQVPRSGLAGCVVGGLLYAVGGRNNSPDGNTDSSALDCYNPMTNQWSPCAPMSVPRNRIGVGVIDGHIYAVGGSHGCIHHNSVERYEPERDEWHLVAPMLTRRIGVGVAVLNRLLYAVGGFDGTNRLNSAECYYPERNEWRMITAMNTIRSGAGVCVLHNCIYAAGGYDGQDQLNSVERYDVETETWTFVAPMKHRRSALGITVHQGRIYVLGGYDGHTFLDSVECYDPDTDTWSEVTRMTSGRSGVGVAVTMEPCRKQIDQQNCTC

On to KIAA1324L (UniProt A8MWY0), for which the log2 fold change in [1] was -0.03; in [2], 0.091; in test [3] it was -0.09; in [4], 0.07; in test [5], -0.013; in test [6] it was 0.028. The log2 fold change in [7] was 0.109; in test [8], 0.049; in test [9] it was -0.026; in test [10], 0.005.
KIF11 (UniProt P52732): the log2 fold change is -0.004 in test [1]; 1.1 (active) in test [2]; 0.074 in [3]; 0.026 in test [4]; 0.011 in test [5]; 0.043 in test [6]. The log2 fold change is -0.002 in [7], -0.063 in [8], -0.018 in [9] and 0.046 in [10].
As for MAPK14 (UniProt Q16539), the log2 fold change was 0.024 in [1]; -0.055 in [2]; 0.059 in test [3]; -0.361 in [4]; -0.014 in test [5]; 0.014 in [6]. Also, the log2 fold change is 0.796 (active) in test [7], 0.303 in test [8], -0.002 in [9] and -0.05 in [10].
Turning to KEAP1 (UniProt Q14145), the log2 fold change in test [1] is 0.005; in test [2], 0.028; in test [3], 0.036; in test [4] it was -0.019; in test [5], -0.018; in test [6], 0.005. Besides, the log2 fold change in test [7] is 0.03; in test [8], -0.066; in test [9] it was 0.007; in test [10] it was -0.02.
With KIF2C (UniProt Q99661), the log2 fold change was 0.063 in test [1]; -0.033 in test [2]; 0.001 in test [3]; -0.046 in test [4]; -0.008 in test [5]; 0.09 in [6]. The log2 fold change in test [7] was 0.006; in test [8], -0.081; in test [9] it was -0.048; in test [10], 0.008.
For the target KCT2 (UniProt Q8NC54), the log2 fold change in test [1] is -0.015; in [2], -0.036; in [3] it was -0.044; in [4], -0.029; in test [5] it was -0.074; in test [6], 0.021. The log2 fold change is 0.032 in test [7], 0.039 in test [8], -0.002 in [9] and 0.023 in [10].
On to KDELR2 (UniProt P33947), for which the log2 fold change was -0.155 in [1]; -0.105 in test [2]; 0.035 in test [3]; -0.162 in test [4]; -0.014 in test [5]; -0.136 in [6]. Besides, the log2 fold change in test [7] is -0.064; in [8], 0.048; in [9] it was -0.127; in [10] it was -0.013.
In the case of LPCAT3 (UniProt Q6P1A2), the log2 fold change was -0.067 in [1]; -0.352 (active) in [2]; -0.065 in [3]; -0.086 in test [4]; -0.055 in test [5]; -0.117 in test [6]. The log2 fold change in test [7] was -0.024; in test [8] it was -0.017; in [9], 0.172; in [10] it was -0.011.
MFSD5 isoform 2 (UniProt Q6N075): the log2 fold change in test [1] is 0.037; in test [2], 0.018; in test [3], -0.149; in test [4], -0.058; in [5], 0.011; in test [6], -0.026. The log2 fold change is 0.039 in [7], 0.12 in [8], 0.045 in [9] and 0.062 in test [10].
For IMMT isoform 2 (UniProt Q16891), the log2 fold change in test [1] is 0.006; in test [2], -0.101; in [3] it was -0.045; in test [4] it was 0.04; in test [5] it was -0.088; in test [6], -0.25. The log2 fold change in [7] is -0.006; in [8] it was 0.017; in [9], -0.151; in test [10], -0.238.
As to LRBA (UniProt P50851), the log2 fold change was -0.004 in test [1]; -0.06 in [2]; 0.002 in test [3]; -0.113 in [4]; -0.017 in [5]; 0.029 in test [6]. For the same target, the log2 fold change in [7] is -0.008; in [8], 0.031; in test [9], 0.009; in [10], -0.015.
For KDM1A isoform 2 (UniProt O60341), the log2 fold change in test [1] was 0.019; in test [2], 0.004; in test [3] it was -0.009; in [4], -0.03; in [5], -0.055; in test [6] it was 0.07. For the same target, the log2 fold change in test [7] is 0.022; in [8], -0.036; in test [9], 0.068; in [10], -0.008.
With KDM5D isoform 3 (UniProt Q9BY66), the log2 fold change in test [1] was -0.592 (active); in test [2], 0.073; in [3], -0.053; in [4], -0.058; in test [5], -0.044; in test [6] it was 0.045. Besides, the log2 fold change in test [7] was -0.021; in test [8], -0.072; in test [9], -0.047; in test [10], 0.049.
Take IRF2BPL (UniProt Q9H1B7): the log2 fold change in test [1] was 0.283; in test [2], -0.025; in test [3] it was 0.029; in test [4], 0.033; in test [5], 0.058; in test [6] it was 0.015. For the same target, the log2 fold change in [7] was -0.016; in [8], -0.027; in test [9], -0.015; in test [10] it was 0.071.

The record behind these values is the supplement of paper PMC10849652.
